The panel holds about 83,000 compounds, 20% with a hit somewhere; the sample as a whole holds those more often.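 In brief: 96-well plates, 48 h treatment, single concentration, percent growth endpoint.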 Values without a mark were called inactive. Calls of active or inactive are those of the source. The calls were made as follows: active = growth percent below 10; inactive = the rest.
Columns and labels:
Assay in all cases: NCI-60 one-dose screen, 48 h (100 = growth as untreated, 0 = no growth, -100 = all killed)
Settings in all cases: 10 µM unless noted
DU-145 prostate = system: DU-145 prostate
K-562 leukemia = system: K-562 leukemia
MALME-3M melanoma = system: MALME-3M melanoma
MDA-MB-231 breast = system: MDA-MB-231 breast
RXF 393 renal = system: RXF 393 renal
SF-268 CNS = system: SF-268 CNS
SF-295 CNS = system: SF-295 CNS
SF-539 CNS = system: SF-539 CNS
UACC-257 melanoma = system: UACC-257 melanoma
M14 melanoma = system: M14 melanoma

SMILES | growth (DU-145 prostate) | growth (K-562 leukemia) | growth (MALME-3M melanoma) | growth (MDA-MB-231 breast) | growth (RXF 393 renal) | growth (SF-268 CNS) | growth (SF-295 CNS) | growth (SF-539 CNS) | growth (UACC-257 melanoma) | growth (M14 melanoma)
c1ccc2cc(Cn3c[n+](Cc4ccc5ccccc5c4)c4ccccc43)ccc2c1 | 15% | -49.7% (active) | -17.8% (active) | -54.1% (active) | -56.5% (active) | -30.5% (active) | 6.18% (active) | 17.7% | -38.6% (active) | -80.6% (active)
CC/C=C\C/C=C/C=C1/C(=O)C=C[C@@H]1C/C=C\CCCC(=O)OC | 40.1% | 2.34% (active) | 35% | 4.18% (active) | 32.9% | 21.9% | 81.8% | 26.8% | 66.5% | 32.1%
O=C1/C=C/[C@@H](O)[C@@H]2C[C@@H](O)C[C@H]2/C=C/CCC[C@H](CCOCc2ccccc2)O1 | 12.6% | 10.2% | -24.6% (active) | -71.5% (active) | -2.06% (active) | 13.1% | -18.3% (active) | 26.2% | 20.4% | 9.22% (active)
COc1ccc(-c2cn(-c3ccc(Cl)cc3)c(SCC(=O)c3ccc([N+](=O)[O-])cc3)n2)cc1 | 102% | 102% | 87.9% | 80% | 54.1% | 73.1% | 75.3% | 82.5% | 99.6% | 92.4%
CCn1cc(C(=O)N/N=C/c2ccc(Br)cc2)c(=O)c2cc(F)c(N3CCNC(C)C3)c(F)c21 (stereo not given) | 31.4% | -12.6% (active) | 58.7% | 54.8% | 61.3% | 62.6% | 74.5% | 71.4% | 104% | 42.7%
CC1(C)CC2=C3C=C[C@@H]4[C@@]5(C)CC[C@H](O)C(C)(C)[C@@H]5CC[C@@]4(C)[C@]3(C)CC[C@@]2(C(=O)O)CC1=O | 84.1% | 57.5% | 15.9% | 40.4% | 21.8% | 35.4% | 47.3% | 60% | 20.9% | 30.3%
COc1cc(-c2nc3ccc(C)cc3[nH]2)ccc1OCC(=O)N=Nc1c(O)[nH]c2ccc(Cl)cc12 | 22.9% | -39.3% (active) | -26.9% (active) | -61.6% (active) | -40.7% (active) | 31.4% | -7.5% (active) | -80% (active) | 39.4% | 3.17% (active)
COC(c1ccc2ccccc2c1)C(C)C(F)F (stereo not given) | 110% | 97.1% | 99.5% | 111% | 106% | 100% | 97.1% | 95.2% | 91.3% | 99.1%
COc1ccc2c(O)c(/C=C3\N=Nc4ccccc43)oc2c1C[C@H]1CCNC[C@H]1F | 51.1% | 37.4% | 42.3% | 47.8% | 59.9% | 77.2% | 66.9% | 57.4% | 52.2% | 28.7%
CCN(CC)c1ccc(/C=C\c2cc(C)c3cc(C)ccc3n2)cc1 | 61.5% | 13.1% | 32.9% | 54.2% | 16.1% | 40.2% | 24.4% | 20.1% | 24.4% | 15.9%
COc1cc(C2C3=C(COC3=O)N(CCO)c3cc4c(cc32)OCCO4)cc(OC)c1OC (stereo not given) | -30.1% (active) | 5.23% (active) | 53.7% | 9.38% (active) | -8.9% (active) | 26.8% | -5.17% (active) | -25.4% (active) | 42.5% | -28.8% (active)
COc1ccc2nc(Cl)c(/C=C/C(=O)c3ccc(NC(=O)CSc4nnc(-c5ccc(Cl)c(Cl)c5)n4-c4ccccc4)cc3)cc2c1 | 98.2% | 87.2% | 92.3% | 89.3% | 91.8% | 89.1% | 94% | 105% | 81.1% | 91.7%

From PubChem BioAssay (NCI)
